Results on 27 compounds are retold here after PubChem BioAssay AID651828 (ICCB-Longwood Screening Facility, Harvard Medical School, 2012).

Molecules are shown by their SMILES. Screen size: about 20,000 compounds; about 25 (0.1%) were called active. No stated cut-off is given here; in the data, active means % bound below about 75%; inactive means the rest. Many of the other results were omitted from the sample, so actives are more common in it than they were.

For this assay, the target named is Nucleoprotein (Rift valley fever virus (strain ZH-548 M12)) (UniProt P21700). Briefly: inhibitors of RVFV nucleoprotein–RNA binding, primary screen, biochemical, fluorescence polarization (AID 651828). As to conditions: RVFV N-RNA binding, hits give low values, concentration not given here. In general terms: Fluorescence polarisation rises when a labelled molecule tumbles more slowly, as on binding a larger partner.
Chain of Nucleoprotein (Rift valley fever virus (strain ZH-548 M12)) (P21700 whole entry, looked up): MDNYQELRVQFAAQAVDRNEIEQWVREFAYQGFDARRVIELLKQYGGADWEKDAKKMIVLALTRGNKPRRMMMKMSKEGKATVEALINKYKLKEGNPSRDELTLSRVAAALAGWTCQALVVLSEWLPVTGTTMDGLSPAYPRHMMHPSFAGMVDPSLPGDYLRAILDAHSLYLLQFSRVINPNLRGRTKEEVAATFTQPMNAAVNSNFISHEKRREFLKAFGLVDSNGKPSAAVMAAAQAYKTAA
In the case of `COc1cccc(-c2ccc(=O)n(CC(=O)NCc3ccccc3)n2)c1`, the % bound was 85% (inactive).
Then `CCNC(=O)N1c2ccccc2Sc2ccccc21`, with 93.8% (inactive); and `COC(=O)c1ccc(COc2ccc3c(oc(=O)c4cc(OC)ccc43)c2C)o1`, with 87.4% (inactive).
`CCc1c(O)nc(SCc2ccccc2)n(C2CCCCC2)c1=O`: the % bound is 92.2% (inactive).
The same measure for `C/C(=N\NC1=NCCCCC1)c1ccccc1`: 95.3% (inactive); for `N#Cc1c(NC(=S)NC(=O)c2ccco2)sc2c1CCCC2`: 97.3% (inactive).
The same measure for `COC(=O)C1CC2=CC(=O)CCC2(C)C2C(O)CC3(C)C(CCC34CCC(=O)O4)C12` (configuration not stated): 103% (inactive).
Consider `O=c1[nH]c(NCCCN2CCOCC2)nnc1-c1ccccc1`, for which the % bound was 93.9% (inactive).
For `C=CCN(CC=C)C(=O)c1ccc(N2C(=O)CCC2=O)cc1`, the % bound is 95.1% (inactive).
The same measure for `C=CCn1c(O)c(N=N)c2ccccc21`: 97.3% (inactive); for `O=C(OCCO)c1cc(Cl)c(C(=O)OCCO)cc1Cl`: 104% (inactive).
The same measure for `CC(C)CN1C(=O)C=CC1=O`: 86.4% (inactive).
The same measure for `CCCNC(=O)c1c(N)n(-c2ccccc2)c2nc3ccccc3nc12`: 95.9% (inactive); for `CNC(=S)N/N=C/c1cccnc1`: 96.3% (inactive); for `CCCC(=O)N1CCN(c2ccc(NC(=O)c3cccc(C)c3OC)cc2Cl)CC1`: 92.1% (inactive).
`Cc1cc(Cl)ccc1NNC(=O)c1snnc1C`: the % bound is 109% (inactive).
The same measure for `Cc1cc(NN)nc(-c2ccccc2O)n1`: 91.2% (inactive); for `C=CCc1ccc(OCC(=O)ONN)c(OC)c1`: 104% (inactive).
Then `Cc1cc(=O)[nH]c(Nc2ccc(O)cc2)n1`, with 96.9% (inactive); and `Nc1nc2nc(-c3ccccc3)cc(-c3ccccc3)n2n1`, with 92% (inactive).
The same measure for `COCC(C)N=CC1=C(O)CC(C)(C)CC1=O` (configuration not stated): 94.3% (inactive); for `O=C(CSc1ccc(-c2ccccc2)nn1)NCC1CCCO1` (configuration not stated): 91.3% (inactive); for `COc1ccc(C(=O)c2cnc3ccccn23)cc1Cl`: 96.7% (inactive).
As for `CN(C)C(C#N)c1cn(C)c2ccccc12` (configuration not stated), the % bound is 94.2% (inactive).
With `O=C(Nc1ccccc1)C1CCCN(S(=O)(=O)c2ccccc2)C1` (configuration not stated), the % bound is 98.9% (inactive).
In the case of `Cc1nc(NNC(=O)c2ccccc2)cc(-c2ccccc2)n1`, the % bound was 91.7% (inactive).
The same measure for `C/C(=N\N1CCN(C)CC1)C1=C(O)c2ccccc2C1=O`: 97.6% (inactive).
